A selection: hits, their analogues and other compounds. The true share with any hit is near 12%.
PLK1 PBD block – inhibitors of human PLK1 polo-box domain binding. P53350. Plk1 PBD binding of FITC phosphopeptide, fluorescence polarization. Potency, µM, inactives show max response, negative = inhibition, usual class: inhibitors. 360,000 compounds, 2.8% hits; further: potency means the concentration at half of the fitted maximal effect; series mostly up to about 57 µM; on the % scale 0 is the no-effect control and ±100 the full control effect; nearly all actives have a fitted effect of over 65% in size
HP1b chromo inh – blocks HP1-beta chromodomain binding to methylated histone tails; AlphaScreen HP1-beta / biotin-H3K9me3 peptide binding; Potency, µM (titrated, usually from 114 µM), inactives show top-dose activity change, negative = inhibition, usual class: inhibitors; 390,000 compounds, 0.56% hits; AID 540317; further: potency means the concentration at half of the fitted maximal effect; nearly all actives have a fitted effect of over 70% in size
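HP1-beta protein (50 nM final) preincubated 30 min at room temperature with biotinylated H3(1-18)K9me3 peptide (50 nM) in PBS pH 7.4, 0.01% Tween-20, then compound added for 30 min. AlphaScreen streptavidin donor/nickel chelate acceptor beads (10 ug/mL final), 30 min dark, luminescence read.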
PI5P4K alpha inh – inhibitors of human PI5P4K alpha; max response, %; 330,000 compounds, 1.2% hits; PI5P4Kalpha enzyme, ADP-Glo luminescence, 60 min; hits give low values; AID 652105; active means max response of -50% or lower; inconclusive means between -30% and -50%; inactive means -30% or higher; further: value at the top dose of about 77 µM; on the % scale 0 is the no-effect control and ±100 the full control effect
Target sequence (P48426 whole entry, looked up): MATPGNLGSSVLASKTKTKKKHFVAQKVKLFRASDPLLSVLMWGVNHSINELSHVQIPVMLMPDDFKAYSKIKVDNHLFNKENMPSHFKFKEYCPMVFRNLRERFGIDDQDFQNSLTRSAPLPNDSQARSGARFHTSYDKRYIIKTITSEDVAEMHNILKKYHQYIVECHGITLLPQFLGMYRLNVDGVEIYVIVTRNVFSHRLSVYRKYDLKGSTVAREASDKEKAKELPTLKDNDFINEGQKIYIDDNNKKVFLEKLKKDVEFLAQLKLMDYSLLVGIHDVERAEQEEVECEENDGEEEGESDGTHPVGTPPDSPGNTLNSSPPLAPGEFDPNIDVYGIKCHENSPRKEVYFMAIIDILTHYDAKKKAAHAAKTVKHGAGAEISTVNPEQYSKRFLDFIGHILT
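qHTS, 1536-well: enzyme/substrate mix, compound by pin tool, 5 microM ATP final; RT 60 min; ADP-Glo reagents 1 (45 min) then 2 (30 min); luminescence.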
G9a inh – G9a (human) methyltransferase inhibition | Q96KQ7 | G9a H3K9 monomethylation, AlphaScreen, 2 h | Potency, µM (doses to about 102 µM), inactives show top-dose activity, negative = inhibition, most hits filed as inhibitors | 350,000 compounds, 8.8% hits; further: potency means the concentration at half of the fitted maximal effect; on the % scale 0 is the no-effect control and ±100 the full control effect; nearly all actives have a fitted effect of over 75% in size
Target sequence (Q96KQ7 913-1193 limits assumed): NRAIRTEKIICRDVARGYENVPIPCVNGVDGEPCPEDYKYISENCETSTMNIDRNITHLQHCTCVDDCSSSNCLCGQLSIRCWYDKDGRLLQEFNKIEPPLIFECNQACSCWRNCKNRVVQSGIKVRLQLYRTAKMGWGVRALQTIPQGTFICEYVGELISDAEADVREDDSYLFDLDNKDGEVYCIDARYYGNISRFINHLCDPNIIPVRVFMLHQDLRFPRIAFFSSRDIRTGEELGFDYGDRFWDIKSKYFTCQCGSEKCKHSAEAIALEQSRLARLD
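Using a bead-based AlphaScreen, monomethylated H3K9 product from 2 h room-temperature reactions (G9a 20 nM, peptide 500 nM, SAM 20 uM) was detected with 0.5 ug/mL rabbit anti-H3K9me1 antibody.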
BAZ2B block – inhibitors of human BAZ2B bromodomain; Q9UIF8; AlphaScreen BAZ2B-H3K14Ac peptide displacement; Potency, µM (doses to about 114 µM), for the others: at the top dose activity change, negative = inhibition, usual class: inhibitors; 360,000 compounds, 4.4% hits; further: potency means the concentration at half of the fitted maximal effect; on the % scale 0 is the no-effect control and ±100 the full control effect; nearly all actives have a fitted effect of over 60% in size
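Compounds, titrated to a top concentration of 110 uM, were incubated 30 min at room temperature with preformed BAZ2B/acetyl-K14 H3 peptide complex (50 nM each). Proximity signal was measured by AlphaScreen after 20 min with beads.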
JMJD2A Tudor inh – blocks the human JMJD2A Tudor domain. AlphaScreen JMJD2A-Tudor / H3K4me3 peptide binding. Potency, µM (titrated, usually from 114 µM), for the others: at the top dose activity change, negative = inhibition, hits mostly inhibitors. 390,000 compounds, 4.4% hits. AID 504339; further: potency means the concentration at half of the fitted maximal effect; on the % scale 0 is the no-effect control and ±100 the full control effect; nearly all actives have a fitted effect of over 50% in size
* = called active by the depositor; ? = inconclusive; / = no result given; ! = not active in a repeat; [ ] = remark or other dose. Unless noted, the call rests on the fitted dose curve; in most records, active means well fitted curve in the direction sought with a large enough effect; inconclusive means small, poorly fitted or top-dose-only effect, or another doubt; inactive means no such curve, though single readings can be large; an effect the other way counts as inactive or inconclusive.

SMILES	PLK1 PBD block	HP1b chromo inh	PI5P4K alpha inh	G9a inh	BAZ2B block	JMJD2A Tudor inh
Cc1cc(C)nc(Nc2n[nH]c(COc3ccc4ccccc4c3)n2)n1	-9%	8%	/	/	3%	-5%
CCOc1cc2c(cc1OCC)CN(CC(=O)Nc1ccccc1C(=O)NC1CC1)CC2	-4%	36%	2	23%[59 µM]	4%	-17%
COc1ccc(C(=O)Nn2c(CCC(=O)O)ccc2-c2ccc(C)cc2)cc1OC	21µM*	-19%	?	-30%	-25%	50µM*
Cc1ccc2nc(SCC(=O)c3c(N)n(C)c(=O)n(C)c3=O)[nH]c2c1	-5%	21%	-11	0.89µM*	?	-24%
O=C1c2ccccc2NC(c2ccccc2O)N1c1ccc(F)cc1 (centres undefined)	0%	28%	-3	-13%	6%	2%
O=C(Nc1ccc(N2CCCC2)cc1)c1ccc(Br)cc1	-3%	12%	?	/	?	-31%
FC(F)(F)c1cccc(N2CCN(Cc3nnc(-c4ccc5c(c4)OCO5)o3)CC2)c1	/	35%	/	2%[59 µM]	-37%	?
COc1ccc(OC)c(S(=O)(=O)Nc2cccc3c(O)cccc23)c1	-3%	20%	-7	/	/	-21%
Cc1ccc(S(=O)(=O)N2CCN(CC3CC4C=CC3C4)CC2)cc1 (centres undefined)	-8%	28µM*	1	7.9µM*	18µM*	0.79µM*
COc1ccc(N2CCN(CCC(N)=O)CC2)cc1	-5%	31%	-3	15%[59 µM]	-5%	-15%
CC(=O)c1ccc(C(=O)Nc2ccc(N3CCOCC3)cc2)cc1	-2%	14%	4	5%[59 µM]	/	-6%
Cc1cccc(Cn2cc(C(=O)Nc3ccc(F)c(C(F)(F)F)c3)ccc2=O)c1	/	36%[57 µM]	/	7%[59 µM]	4%	-7%
O=S(=O)(c1ccc(Br)cc1)N1CCN(c2nc(-c3ccccc3)nc3ccccc23)CC1	/	40%	/	/	/	-21%
c1ccc(NC2=NCCN2CC2CCCCCC2)cc1	-1%	31%	6	-9%[2.33 µM]	0%	-4%
O=[N+]([O-])c1ccc(Cl)c(CN2CCCCCC2)c1	-9%	?	2	25µM*	56µM*	1.3µM*
CCOC(=O)c1cc(-c2ccccc2)n(CCC(=O)NC2CCCCC2)c1C	/	-9%	/	?	-26%	-1%
C/C(=N\NC(=O)CCCNc1ccc(C)cc1)c1ccccn1	-3%	7%	1	16µM*	56µM*	?
CC(=O)c1c(C)[nH]c(C(=O)OCC(=O)N2CCN(S(=O)(=O)c3ccc(C)cc3)CC2)c1C	4%	5%	-2	1%[12.7 µM]	50µM*	-11%
CC(=O)c1ccc(NC(=O)Cn2ncc3c4ccccc4n(Cc4ccccc4)c3c2=O)cc1	/	10%	/	7%[59 µM]	-3%	-17%
CCCCOC(=O)CSc1nc(N)c(C#N)c(-c2ccc(OC)cc2)c1C#N	-6%	57%	0	7%[12.7 µM]	-1%	15%
O=C(O)/C=C/C(=O)Nc1ccc(Oc2ccc(NC(=O)/C=C/C(=O)O)cc2)cc1	/	/	/	?	50µM*	/
CN1C(=O)CC(Nc2cccc3cccc(N)c23)C1=O (centres undefined)	-5%	1%	8	35µM*	?	?
COc1ccc(C(=S)N2CCN(C)CC2)cc1Br	0%	15%	3	30%[59 µM]	5%	4%
COc1ccc(C2CC(c3ccccc3)Oc3ccc(C(C)(C)C)cc32)cc1 (centres undefined)	/	53%	/	/	/	1%
O=S1(=O)Nc2c(cc(Cl)c3ccc(Cl)nc23)-c2ccccc21	/	?	/	/	/	40µM*
SMILES	PLK1 PBD block	HP1b chromo inh	PI5P4K alpha inh	G9a inh	BAZ2B block	JMJD2A Tudor inh
CSc1ccccc1NC(=O)c1noc(C)c1[N+](=O)[O-]	?	5%	5	35µM*	-17%	-23%
CCC(C)NC(=O)c1sc2ncccc2c1-n1c(C)ccc1C (centres undefined)	/	2%[57 µM]	/	-5%[59 µM]	-7%	-15%
COCCn1c(-c2ccc(NC(C)=O)cc2)nc2c1c(=O)[nH]c(=O)n2CC(C)C	-5%	-19%	-1	40%	4%	-11%
CC(C)C(=O)Nc1cccc(NC(=S)NC(=O)c2ccccc2Cl)c1	-9%	34%	-1	-50%[59 µM]	-22%	-30%
COc1ccc(-n2cnc3cc(C(=O)NC4CCCCCC4)ccc32)cc1	/	18%	/	-32%[59 µM]	?	-24%
CCOCCCNCC(=O)Nc1ccccc1N1CCOCC1	-5%	?	/	11µM*	35µM*	4µM*
CCOc1ccc(CCNC(=O)CCc2c(C)nc3cc(-c4ccccc4OC)nn3c2C)cc1	/	33%	/	?	1%	-9%
O=C(O)CN1C(=O)/C(=C\c2cccc(OCc3ccc(Cl)cc3)c2)SC1=S	21µM*	-11%	2	40µM*	45µM*	?
Cc1occc(=O)c1OC(=O)Nc1ccccc1	-23%	5%	7	?	?	20µM*
Cc1cccc(NC(=O)c2cnn(C)c2)c1C	-10%	16%	-2	-12%[59 µM]	11%	0%
CC1CCN(C(=S)c2cn(Cc3ccc(F)cc3)c3ccccc23)CC1	-7%	-6%	12	1%	?	?
O=C(Nc1cccc(S(=O)(=O)N2CCCC2)c1)c1cccc(OC(F)F)c1	1%	31%	4	-36%	-9%	-10%
O=C(Oc1ccccc1F)c1nc(SCc2ccccc2F)ncc1Cl	/	55%	/	-3%[59 µM]	34%	7%
NS(=O)(=O)c1ccc(NC(=O)CSc2nc3c(cnn3-c3ccccn3)c(=O)[nH]2)cc1	-12%	14%	3	40µM*	9%	?
S=C(Nc1cccc(Br)c1)c1ccccc1	13µM*	-19%	0	?	?	-25%
NC(=S)n1[nH]c(-c2ccc([N+](=O)[O-])cc2)c(N=Nc2ccccc2[N+](=O)[O-])c1=O	-28%	-6%	-21	1%	40µM*	?
CC[C@H](C)Cc1cn([C@@H](CCCN=C(N)N)C(=O)NCCCCCCCCCCC(=O)N2CCNCC2)nn1	-17%	24%	20	6%[2.33 µM]	11%	-23%
COc1ccc(NC(=S)NNc2ccc([N+](=O)[O-])cc2S(=O)(=O)Nc2ccc(C)cc2C)cc1	27µM*	?	?	10µM*	25µM*	32µM*
CC1Cc2ccccc2N1CC(=O)Nc1ccc(S(=O)(=O)N(C)C)cc1 (centres undefined)	-7%	29%	-6	?	?	-22%
COc1ccc(C2/C=C\CN(C(=O)CC(C)(C)C)C(C)C(=O)N2Cc2ccc(F)cc2)cc1 (centres undefined)	/	40%	/	/	/	-14%
COc1cccc(-c2nnc3n2N=C(c2c(OC)cccc2OC)CS3)c1OC	/	/	/	/	/	-8%
CCOc1ccc(NC(=O)c2ccc(NCC(=O)N3CCCCCC3)cc2)cc1	-14%	48%	-2	25µM*	0%	-8%

Assay outcomes (PubChem BioAssay)
